Measured values from PubChem BioAssay.
Active and inactive are the calls of the source. Unless noted, how the calls were made is not given here.

Tests used:
[1] = compounds binding Alexa647 anti-His antibody – biochemical, small-molecule microarray, 635 nm fluorescence, artefact control for SMM control protein annotation, primary screen (AID 1128); details: higher = more signal;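 further: score merges feature fluorescence with signal-to-noise for each printed compound spot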
[2] = system: Human papillomavirus type 1a E7 protein (residues 1-88); experiment: HPV1a E7 small-molecule binders, primary screen, biochemical, small-molecule microarray, residues 1-88, 635 nm (AID 1129); details: small-molecule microarray binding, fluorescence 635 nm; higher = more signal
[3] = molecular target: Focal adhesion kinase 1 (Homo sapiens) (UniProt Q05397); experiment: PTK2 protein binding on printed compound slides – biochemical, small-molecule microarray, 635/667 nm fluorescence, BSA, DTT, primary screen (AID 1130); details: 635 nm fluorescence, higher = more signal;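 further: composite of spot emission at 667 nm and signal to noise over triplicate slides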
[4] = system: Fibrinogen (Alexa647-labelled); experiment: Alexa647-fibrinogen binding to printed small molecules – biochemical, small-molecule microarray, 635/667 nm fluorescence, artefact control for SMM control-protein annotation, profiling panel (AID 1131); details: fibrinogen-A647 binding fluorescence, higher = more signal;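 further: z-score merges 667 nm fluorescence with per-spot signal-to-noise over triplicate slides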
[5] = molecular target: Follistatin (Homo sapiens) (UniProt P19883); experiment: FST protein binding to printed compounds – biochemical, small-molecule microarray, 635/667 nm fluorescence, primary screen (AID 1132); details: 635 nm fluorescence, higher = more signal
[6] = molecular target: Fibroblast growth factor 2 (Homo sapiens) (UniProt P09038); experiment: basic fibroblast growth factor binding to printed compounds – biochemical, small-molecule microarray, 635/667 nm fluorescence, primary screen (AID 1133); details: FGF2, fluorescence 635/667, higher = more signal
[7] = JC-1 mitochondrial potential readout, lung cancer cells – cell-based, A549, JC-1 fluorescence, basal, 24 h, 100 nL, profiling panel (AID 1138); details: higher = more signal;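 further: A549 lung adenocarcinoma cells under basal conditions with no added stimulus; test concentration not given here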
Lefty1 = Lefty1 protein binding to printed compounds – biochemical, small-molecule microarray, 635/667 nm fluorescence, primary screen (AID 1139); details: fluorescence 635/667, higher = more signal
[8] = system: wheat germ agglutinin (Triticum aestivum), Alexa647-labelled; experiment: Alexa647-WGA lectin binding to printed small molecules – biochemical, small-molecule microarray, 635/667 nm fluorescence, artefact control for SMM control-protein annotation, profiling panel (AID 1140); details: WGA-A647 binding, 635 nm fluorescence, higher = more signal;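 further: score merges 667 nm feature emission with signal to noise over triplicate slides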
[9] = molecular target: Luciferin 4-monooxygenase (Photinus pyralis) (UniProt P08659); experiment: inhibition of purified Photinus pyralis luciferase – biochemical, luminescence, purified enzyme, 2006 set, primary screen (AID 1141); details: purified firefly luciferase, SteadyGlo luminescence, 30 min; higher = more signal, called active from +8 up or from −8 down;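 further: cell-free assay with purified firefly luciferase at 100 ng per well in PBS; test concentration not given here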
[10] = system: Wnt5a (protein binding on small-molecule microarray); experiment: small molecules binding Wnt5a protein – biophysical, small-molecule microarray, 635/667 nm fluorescence, primary screen (AID 1142); details: 635 nm fluorescence, higher = more signal;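 further: fluorescence read at 667 nm with signal to noise per printed feature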
[11] = ATP-based viability of Huh7 replicon cells – cell-based, CellTiter-Glo luminescence, basal, 48 h, cytotoxicity control for HCV replication inhibitor project, primary screen (AID 1143); details: higher = more signal, called active from +8 up or from −8 down;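 further: Huh7 hepatoma cells carrying a hepatitis C replication reporter with no stimulus; test concentration not given here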
[12] = Pseudomonas biofilm growth suppression – PAO1 strain, BacTiter-Glo luminescence, LB-PBS, primary screen (AID 1144); details: P. aeruginosa PAO1 biofilm, 12 h, higher = more signal
[13] = basal CRE-LacZ reporter activity in PC12 – cell-based, unstimulated, primary screen (AID 1145); details: no forskolin, luminescence, 4.5 h, higher = more signal, called active from +8 up or from −8 down
[14] = forskolin-driven CRE-LacZ activity in PC12 – cell-based, CRE-LacZ reporter, forskolin-stimulated, primary screen (AID 1146); details: luminescence, 4.5 h, higher = more signal, called active from +8 up or from −8 down;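 further: PC12 cells with 6xCRE LacZ reporter stimulated by forskolin 10 µM; beta-galactosidase reporter signal reflecting CREB driven transcription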
[15] = molecular target: Streptavidin (Streptomyces avidinii) (UniProt P22629); experiment: compounds binding control protein streptavidin – biophysical, small-molecule microarray, 635/667 nm fluorescence, artefact control for SMM compound annotation, primary screen (AID 1147); details: higher = more signal;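 further: signal reflects streptavidin binding to arrayed compounds as a control protein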
[16] = probe aInhba binding on compound microarray – biochemical, small-molecule microarray, 635/667 nm fluorescence, primary screen (AID 1148); details: higher = more signal;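 further: score merges 667nm spot fluorescence with signal-to-noise for antibody binding to printed compounds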
Torsin-1A (Homo sapiens) [17] = molecular target: Torsin-1A (Homo sapiens) (UniProt O14656); experiment: TOR1A wild-type binding on microarray – cell lysate, small-molecule microarray, lysate, 635/667 nm, primary screen (AID 1149); details: COS7 hTOR1A-WT lysate, 635 nm fluorescence, higher = more signal
Torsin-1A (Homo sapiens) [18] = molecular target: Torsin-1A (Homo sapiens) (UniProt O14656); experiment: torsin A mutant lysate binding on microarrays – cell lysate, small-molecule microarray, COS7 lysate, 635/667 nm fluorescence, primary screen (AID 1150); details: COS7 hTOR1A mutant lysate, 635 nm fluorescence, higher = more signal;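 further: score pools 667 nm emission and signal to noise measuring lysate protein binding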
[19] = system: Sonic hedgehog protein (Shh); experiment: Sonic hedgehog microarray binding compounds – biochemical, small-molecule microarray, 635/667 nm fluorescence, primary screen (AID 1151); details: 635 nm fluorescence, higher = more signal;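 further: Shh protein binding to compounds spotted on small-molecule microarray slides; score combines spot fluorescence intensity with signal-to-noise across triplicate slides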

Sequence of Follistatin (Homo sapiens) (P19883 whole entry, looked up): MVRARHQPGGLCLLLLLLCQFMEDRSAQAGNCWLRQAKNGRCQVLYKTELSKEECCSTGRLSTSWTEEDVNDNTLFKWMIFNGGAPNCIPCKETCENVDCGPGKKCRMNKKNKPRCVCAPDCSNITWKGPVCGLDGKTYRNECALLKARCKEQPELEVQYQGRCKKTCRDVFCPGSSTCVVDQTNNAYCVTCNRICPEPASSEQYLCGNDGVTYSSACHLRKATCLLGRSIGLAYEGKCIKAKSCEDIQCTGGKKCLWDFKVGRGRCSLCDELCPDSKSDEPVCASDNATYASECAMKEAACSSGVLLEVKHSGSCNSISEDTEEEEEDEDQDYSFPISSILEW
Sequence of Streptavidin (Streptomyces avidinii) (P22629 whole entry, looked up): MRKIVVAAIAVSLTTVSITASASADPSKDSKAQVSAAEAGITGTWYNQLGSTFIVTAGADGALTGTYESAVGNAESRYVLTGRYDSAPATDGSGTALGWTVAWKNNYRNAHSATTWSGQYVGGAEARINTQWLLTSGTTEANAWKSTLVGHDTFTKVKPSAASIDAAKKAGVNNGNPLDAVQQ
Sequence of Fibroblast growth factor 2 (Homo sapiens) (P09038 whole entry, looked up): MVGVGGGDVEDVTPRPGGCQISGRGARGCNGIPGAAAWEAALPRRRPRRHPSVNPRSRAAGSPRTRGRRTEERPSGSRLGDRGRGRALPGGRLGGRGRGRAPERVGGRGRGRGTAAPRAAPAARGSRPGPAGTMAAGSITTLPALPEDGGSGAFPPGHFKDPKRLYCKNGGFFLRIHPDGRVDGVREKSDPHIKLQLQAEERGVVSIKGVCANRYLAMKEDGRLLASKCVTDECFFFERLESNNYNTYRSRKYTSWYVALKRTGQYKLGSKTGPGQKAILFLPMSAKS
Sequence of Luciferin 4-monooxygenase (Photinus pyralis) (P08659 whole entry, looked up): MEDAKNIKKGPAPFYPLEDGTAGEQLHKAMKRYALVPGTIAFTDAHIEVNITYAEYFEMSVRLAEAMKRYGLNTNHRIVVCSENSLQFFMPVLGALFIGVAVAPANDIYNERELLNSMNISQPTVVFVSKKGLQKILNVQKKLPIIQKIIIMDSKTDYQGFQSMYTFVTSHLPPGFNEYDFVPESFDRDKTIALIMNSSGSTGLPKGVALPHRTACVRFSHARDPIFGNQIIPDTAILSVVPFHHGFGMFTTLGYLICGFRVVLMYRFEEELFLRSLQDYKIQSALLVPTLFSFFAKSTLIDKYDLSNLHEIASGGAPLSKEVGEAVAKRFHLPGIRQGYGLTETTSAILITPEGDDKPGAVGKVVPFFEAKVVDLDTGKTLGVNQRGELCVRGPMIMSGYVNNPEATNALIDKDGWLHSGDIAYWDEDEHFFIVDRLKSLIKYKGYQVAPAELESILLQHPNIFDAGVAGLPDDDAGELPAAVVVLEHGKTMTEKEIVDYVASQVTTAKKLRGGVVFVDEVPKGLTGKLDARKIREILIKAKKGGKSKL
Sequence of Torsin-1A (Homo sapiens) (O14656 whole entry, looked up): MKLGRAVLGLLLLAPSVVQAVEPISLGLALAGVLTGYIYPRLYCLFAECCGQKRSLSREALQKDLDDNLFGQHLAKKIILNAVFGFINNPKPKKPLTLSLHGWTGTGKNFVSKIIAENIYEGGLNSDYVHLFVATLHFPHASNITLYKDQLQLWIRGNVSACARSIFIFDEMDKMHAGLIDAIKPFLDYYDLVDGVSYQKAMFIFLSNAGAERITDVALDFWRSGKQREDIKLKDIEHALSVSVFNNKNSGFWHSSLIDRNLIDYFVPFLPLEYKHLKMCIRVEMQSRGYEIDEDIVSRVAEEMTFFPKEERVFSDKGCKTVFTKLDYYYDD
Sequence of Focal adhesion kinase 1 (Homo sapiens) (Q05397 whole entry, looked up): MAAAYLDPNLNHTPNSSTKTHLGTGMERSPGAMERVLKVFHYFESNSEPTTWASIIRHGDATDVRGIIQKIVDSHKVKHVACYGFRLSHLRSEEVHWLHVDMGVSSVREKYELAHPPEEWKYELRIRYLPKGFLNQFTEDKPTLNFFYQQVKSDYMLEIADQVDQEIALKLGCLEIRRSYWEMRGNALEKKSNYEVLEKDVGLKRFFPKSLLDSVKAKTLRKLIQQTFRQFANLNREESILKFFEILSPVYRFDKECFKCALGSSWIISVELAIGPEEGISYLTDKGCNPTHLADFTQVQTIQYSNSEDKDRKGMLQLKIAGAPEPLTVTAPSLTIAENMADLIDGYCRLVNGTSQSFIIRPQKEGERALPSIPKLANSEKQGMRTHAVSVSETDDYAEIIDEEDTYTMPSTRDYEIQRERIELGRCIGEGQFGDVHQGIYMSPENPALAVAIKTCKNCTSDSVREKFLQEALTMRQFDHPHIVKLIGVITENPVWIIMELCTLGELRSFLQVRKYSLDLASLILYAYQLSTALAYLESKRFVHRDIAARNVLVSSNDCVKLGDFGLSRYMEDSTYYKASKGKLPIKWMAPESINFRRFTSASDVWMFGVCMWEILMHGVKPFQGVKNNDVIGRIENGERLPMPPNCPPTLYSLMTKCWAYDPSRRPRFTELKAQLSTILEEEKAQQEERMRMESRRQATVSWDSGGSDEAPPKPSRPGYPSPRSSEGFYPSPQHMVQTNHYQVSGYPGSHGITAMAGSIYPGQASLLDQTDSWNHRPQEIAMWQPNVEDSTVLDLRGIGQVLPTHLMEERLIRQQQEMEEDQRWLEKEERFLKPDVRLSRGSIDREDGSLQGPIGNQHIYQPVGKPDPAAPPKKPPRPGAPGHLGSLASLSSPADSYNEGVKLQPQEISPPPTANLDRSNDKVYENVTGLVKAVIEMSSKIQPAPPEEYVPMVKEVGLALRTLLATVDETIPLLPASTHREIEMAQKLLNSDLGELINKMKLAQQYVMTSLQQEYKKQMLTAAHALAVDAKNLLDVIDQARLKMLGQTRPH

Row | Compound | composite z-score [1] | composite z-score [2] | composite z-score [3] | composite z-score [4] | composite z-score [5] | composite z-score [6] | z-score [7] | composite z-score (Lefty1) | composite z-score [8] | z-score [9] | composite z-score [10] | z-score [11] | z-score [12] | z-score [13] | z-score [14] | composite z-score [15] | composite z-score [16] | composite z-score (Torsin-1A (Homo sapiens) [17]) | composite z-score (Torsin-1A (Homo sapiens) [18]) | composite z-score [19]
1 | COCCCNC(=O)[C@]1(CCC(=O)OC(C)(C)C)N=C(c2ccc(OCCCO)cc2)O[C@@H]1c1ccccc1CN=[N+]=[N-] | 1.3 | 1.26 | 0.383 | 0.197 | 1.28 | 1.09 | -0.627 | 0.19 | 1.13 | -1.11 (inactive) | 0.297 | 0.107 (inactive) | -0.514 (inactive) | -0.459 (inactive) | -1.18 (inactive) | 1.24 | 0.287 | 1.64 | 1.58 | 0.233
2 | [N-]=[N+]=NCc1ccccc1[C@@H]1OC(c2ccc(OCCCO)cc2)=N[C@]1(Cc1ccccc1)C(N)=O | 0.888 | 1.25 | 1.22 | 1.06 | 1.28 | 0.0766 | 0.199 | 0.186 | 1.06 | -0.0322 (inactive) | 0.601 | -1.72 (inactive) | -1.85 (inactive) | -1.19 (inactive) | -2.1 (inactive) | 2.03 | 0.228 | 0.162 | -0.106 | -0.315
3 | Cc1ccccc1C(O)C1C=CC2C(=O)N(c3ccccc3)C(=O)C2N1Nc1ccc(C(C)C)cc1 (stereo not given) | 0.0147 | 1.14 | 0.655 | 0.997 | 1.02 | -0.144 | -0.504 | 0.383 | 0.882 | -0.263 (inactive) | 0.0944 | -0.0816 (inactive) | -0.481 (inactive) | 0.812 (inactive) | 0.131 (inactive) | 1.26 | 0.176 | -0.0717 | 0.62 | 0.214
4 | C=C[C@@H](COC(=O)OC(C)(C)C)N(Cc1ccc(OC)cc1)S(=O)(=O)c1ccc(Br)cc1 | 1.03 | 1.11 | 0.43 | 0.731 | 0.844 | 0.683 | 3.28 | 0.9 | 0.285 | -0.694 (inactive) | 0.0249 | -1.75 (inactive) | 0.551 (inactive) | 3.04 (inactive) | 1.88 (inactive) | 0.603 | -0.0332 | 0.604 | 0.299 | 1.57
5 | CC(=O)n1cc(C(O)C2C=CC3C(=O)N(c4ccccc4)C(=O)C3N2Nc2ccc([N+](=O)[O-])cc2)c2ccccc21 (stereo not given) | 3.33 | 0.981 | 0.457 | 0.916 | 0.347 | -0.105 | -1.02 | -0.719 | 1.45 | 1.08 (inactive) | 0.199 | -0.547 (inactive) | -0.197 (inactive) | -0.322 (inactive) | -0.647 (inactive) | 0.808 | -0.0371 | -0.268 | 0.475 | -0.0727
